Assay results taken from PubChem BioAssay AID485297 (National Center for Advancing Translational Sciences (NCATS), 2010).
In all, about 320,000 compounds went through this assay and about 9,100 (2.8%) were called active. About 3% were inconclusive and are not listed. For the sample, actives were picked, then their nearest neighbours and some compounds at random. A number with no mark means an inactive call. The call rests on the fitted dose curve; in most records, active means well fitted activation curve with a large enough effect; inconclusive means small, poorly fitted or top-dose-only effect; inactive means no such curve, though single readings can be large or run the other way.

Assay: qHTS Assay for Rab9 Promoter Activators; further: nearly all actives have a fitted effect of over 60% in size; on activation, negative = inhibition: % of control where 0% means no effect
Conditions: Huh7 Rab9 promoter-luciferase reporter, luminescence, 24 h; series mostly up to 9.22 µM; activation, negative = inhibition: at the top concentration
Procedure, shortened: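 Cell-based reporter: Huh7 stable for Rab9 promoter-driven luciferase, plated in reduced-serum medium with 10% FBS at 1500 cells/well, compound-treated 24 h at 37 °C, luminescence read after 10 min reagent.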
Potency means the concentration at half of the fitted maximal effect.

SMILES	activation, negative = inhibition [%]	Potency
COc1ccccc1/C=C1\SC(=O)N(CCC(=O)N(C)C2CCS(=O)(=O)C2)C1=O (configuration not stated)	8.24	
CC(C)CNC(=O)c1cc(-c2ccc(Br)cc2)on1		3550 nM (active)
Cc1occc1C(=O)Nc1nnc(-c2ccncc2)s1	14.6	
CN(CCc1ccccn1)C1CCCN(S(=O)(=O)c2ccccc2Cl)C1 (configuration not stated)	5.86	
COC(=O)Cc1ccc(OCC(=O)NC2CCCC2)cc1	-2.32	
CC(C)OCCCNC(=S)N1CCC(C(=O)c2ccc3c(c2)OCCO3)CC1	-2.99	
O=C(Cc1nc2ccccc2[nH]c1=O)c1ccc(Cl)cc1		2000 nM (active)
Cc1ccc(NC(=O)CN(C)CC(=O)Nc2cccc(F)c2)cc1[N+](=O)[O-]	-18.7	
COc1ccc(N2CCN(C(=O)/C(C#N)=C/c3ccccc3)CC2)cc1	-3.49	
O=C1/C(=C/c2ccc3c(c2)OCO3)CCC/C1=C\c1ccc2c(c1)OCO2	-1.72	
COCCN(C(=O)CSCc1ccc(C)cc1)c1c(N)n(CC(C)C)c(=O)[nH]c1=O	-0.278	
CCCCCCCC(=O)OC(CN1CCCCCC1)CN1CCCC1=O (configuration not stated)	0.284	
Cc1ccc(N/N=C2\COC(C)(C)CC2=O)cc1		3160 nM (active)
O=C(CSc1nc2ccccc2c(=O)n1CCCO)NC1CC1	1.65	
O=C(C1CC(=O)N(C2CCCC2)C1)N1CCN(c2cccc(C(F)(F)F)c2)CC1 (configuration not stated)	-9.77	
O=C(Nc1ccc2c(c1)CCC2)c1ccc(Br)s1		1120 nM (active)
CN(C)c1ccnc2sc3c(=O)n(Cc4ccccc4)cnc3c12	-4.33	
NS(=O)(=O)c1ccc2nc(NC(=O)CS(=O)(=O)c3ccc(F)cc3)sc2c1	7.22	
COC(=O)CNS(=O)(=O)c1ccc(OC)cc1	-1.55	
O=S(=O)(Nc1ccc2nc(N3CCOCC3)sc2c1)c1ccccc1		2820 nM (active)
COC(=O)CSc1nnc(-c2cccnc2)o1	-5.2	
COc1cccc(CNC(=O)COc2cc(O)c3c(c2)OC(C)(C)CC3=O)c1	0.976	

SMILES	activation, negative = inhibition [%]	Potency
Cc1ccc(-c2csc(NC3OC(=O)c4ccccc43)n2)cc1 (configuration not stated)	-3.39	
NC(=O)Cc1ccc2sc(-c3ccccc3)nc2c1		3550 nM (active)
CC(=O)Nc1ccccc1C(=O)C(=O)Nc1ccc(F)cc1		2510 nM (active)
CCCCCc1c(C)nc(N2CCN(Cc3ccc4c(c3)OCO4)CC2)[nH]c1=O	0.809	
Fc1cccc(Cl)c1COc1ccc(-c2nnco2)cc1	15.3	
COc1cc([N+](=O)[O-])ccc1NC(=O)COC(=O)CCOc1ccc(C)cc1	-12.9	
CCCC(=O)n1nc(-c2ccccc2)nc1N	-0.188	
CCC[C@H]1CCCC/C=C\CCCC(=O)OCCN1C(=O)OC(C)(C)C	-5.47	
Cn1c2cc(B(O)O)sc2c2cnn(Cc3ccccc3F)c(=O)c21	-3.22	
O=C(c1c(F)cccc1F)N1CCN(S(=O)(=O)c2ccc3c(c2)OCCO3)CC1	-0.698	
COc1ccc(C2=Nc3cc(C)ccc3OC2)cc1		562 nM (active)
COC(=O)Cc1[nH]n(-c2nc3ccccc3s2)c(=O)c1C(C)=Nc1ccc(OC)cc1	-29.5	
COc1cc(OC)cc(C(=O)NCC(=O)N2CCCCCCC2)c1	1.42	
O=c1cc(Cn2nnc(-c3ccc(Cl)cc3)n2)nc2sccn12	1.42	
O=c1oc2ccccc2cc1-c1csc(Nc2ccc(O)cc2)n1	24.9	
CCC(C(=O)N1CCN(S(=O)(=O)c2sc(C(=O)O)c(C)c2C(=O)O)CC1)c1ccccc1 (configuration not stated)	-2.11	
O=C(CCC(=O)c1ccccc1)NCc1cccc(C(F)(F)F)c1	3.01	
Cc1cccc(C)c1NC(=O)C(Cl)C(=O)c1ccccc1 (configuration not stated)	0.571	
O=C(COC(=O)c1cc(S(=O)(=O)N2CCOCC2)ccc1Cl)NCCc1ccccc1	19.9	
CCSc1ccccc1C(=O)Nc1ccc2c(c1)OCO2	23.9	
Cc1cccc(-c2nc3ccc(C(=O)NCCN4CCN(C)CC4)cc3nc2-c2cccc(C)c2)c1	2.86	
Cc1ccc(-c2csc(-c3c[nH]c4ccccc34)n2)cc1		2510 nM (active)

SMILES	activation, negative = inhibition [%]	Potency
CNS(=O)(=O)c1cccc(C(=O)OCCCC(=O)c2ccccc2)c1	-6.66	
CC(=O)c1ccc(N2CCN(C(=O)c3ccc(Cl)c(S(=O)(=O)NC4CC4)c3)CC2)c(F)c1	-4.16	
Cc1ccc(CN2CC(C(=O)NNC(=O)Cn3ccc(C(F)(F)F)n3)CC2=O)cc1 (configuration not stated)	1.15	
CC(C)(C)c1nnc(N/N=C/c2ccc(O)cc2)n(N)c1=O	-0.399	
C=CCSc1ccc(S(=O)(=O)N2CCN(C)CC2)cn1	-0.521	
O=C(CN1CCc2ccccc2C1)Nc1cccc(S(=O)(=O)N2CCOCC2)c1	-0.571	
COc1cccc(C(=O)Nc2ccc(N3CCN(C(=O)c4ccco4)CC3)cc2)c1	-19.2	
CN(C(=O)CSc1nnc(C2CC2)n1C)C1CCCc2ccccc21 (configuration not stated)	-6.33	
CCN(CC)c1ccc(/C=N/NC(=O)CNC(=O)c2cccs2)cc1	11.8	
COc1ccccc1N1CCN(CC(=O)Nc2ccnn2C2CCCC2)CC1	-1.51	
Cc1ccccc1Nc1nc(N)nc(CN2CCN(c3ccccn3)CC2)n1	1.52	
Cc1ccn(-c2cccc(-n3ccc(C)n3)n2)n1		2820 nM (active)
Cc1cc(Cl)c2oc(C(=O)N3CCC(O)(c4ccccc4)CC3)c(C)c2c1	2.32	
Cc1ccc(-c2noc(CSc3nnc(-c4ccncc4)n3-c3ccc(F)cc3)n2)cc1	-5.23	
Cc1n[nH]c(=O)c2c(NC(=O)CSc3cc(Cl)ccc3Cl)oc(C)c12	0.024	
Cn1c(-c2ccco2)nc2cc3ccccc3cc21		3980 nM (active)
COc1ccc(OC)c(/C=C/C(=O)c2ccc3c(c2)OCO3)c1	-4.56	
COCCn1c(C)cc(C(=O)CSc2nnc(C3CC3)n2C2CC2)c1C	13.8	
CCN(CC(=O)NCc1ccc(Cl)cc1)C(=O)c1c(C)noc1C	-2.5	
COc1cc(C(C)=O)ccc1OC(C)C(=O)Nc1ccc(S(=O)(=O)N2CCCC2)cc1 (configuration not stated)	-8.76	
O=C(NC1CCCCC1)c1ccc(-c2ccc(Cl)cc2)o1		2820 nM (active)
Cc1ccccc1-c1nc(C#N)c(NCc2ccco2)o1	-9.43	

SMILES	activation, negative = inhibition [%]	Potency
COc1ccc2[nH]cc(CCN3C(=O)c4ccc(C(=O)O)cc4C3=O)c2c1		1000 nM (active)
Cc1ccc(-c2nc3ccccc3[nH]2)cc1N		1410 nM (active)
O=C(COC(=O)c1ccccc1)c1ccc2c(c1)OCCO2		631 nM (active)
Nc1ccc(-n2nncc2-c2ccco2)cc1	-10.6	
CN(CC(=O)Nc1ccc(F)cc1)CC(=O)N1CCCCC1	-1.1	
O=C(CNC(=O)c1ccc(F)cc1)c1ccccc1		794 nM (active)
Cc1ccc(/C=N/NC(=O)c2sccc2OCc2ccc(F)cc2)cc1	-11.5	
CC(Sc1nnc(-c2cccs2)n1C1CC1)C(=O)NCC1CCCO1 (configuration not stated)	-8.6	
CCc1ccc(NC(=O)N2CCc3ccccc3C2)cc1		2240 nM (active)
O=C(Nc1cccc(F)c1)NC1CCCc2ccccc21 (configuration not stated)	1.16	
O=C(N/N=C/c1ccc2c(c1)OCO2)C(=O)N1CCCC1		2820 nM (active)
CC(=O)Nc1ccc(C(=O)Nc2nc(-c3cc(C)n(Cc4ccccc4)c3C)cs2)cc1	-1.86	
Fc1ccc(COc2ccc(-c3nnco3)cc2)cc1		3980 nM (active)
O=S(=O)(NC1CCN(S(=O)(=O)c2ccc3c(c2)OCCO3)CC1)c1c(F)cccc1F	0.297	
CCC(C)N1C(=O)S/C(=C/c2ccc(Sc3nc4ccccc4[nH]3)o2)C1=O (configuration not stated)	1.73	
O=C(Nc1ccccc1-c1nc2ccccc2[nH]c1=O)c1cccs1	1.89	
COCCCNC(=O)COc1cc(C)c(Cl)c(C)c1	-1.29	
O=C(N/N=C/c1ccc([N+](=O)[O-])cc1)C(=O)N1CCCC1	-0.644	
O=C1CC[C@H](O)CCN1[C@H](CSc1ccc(Br)cc1)Cc1ccccc1	-7.37	
CNS(=O)(=O)c1ccc(C(=O)NCC(=O)NCCc2ccc3c(c2)OCCO3)cc1	-3.12	
COc1ccc(-c2nc(-c3ccccc3)no2)c(OC)c1		3980 nM (active)
COc1cc2c(cc1OC)CN(C(C)C(=O)Nc1cccc(S(=O)(=O)N3CCOCC3)c1)CC2 (configuration not stated)	-1.59	

SMILES	activation, negative = inhibition [%]	Potency
COc1cccc(/C=C2\C=C(c3ccc(C)cc3)OC2=O)c1OC(C)=O	1.65	
CCN(CC)S(=O)(=O)c1ccc(N2CCOCC2)c(NC(=O)c2ccc(=O)n(C)n2)c1	-4.8	
COc1ccc(C(=O)NCc2nnc(SCC(=O)Nc3cccc(OC)c3)o2)cc1	-2.44	
COC(=O)c1ccc(/C=N/NC(=O)C(=O)N2CCCCCC2)cc1	-7.08	
CC1CCCCC1NC(=O)COC(=O)Cc1ccc(Cl)cc1 (configuration not stated)	1.14	
O=C(CNC(=O)c1ccccc1F)c1ccc(Br)cc1		1260 nM (active)
COC(=O)c1cc2c(N)c(C(=O)c3ccc(Cl)cc3)sc2nc1C(OC)OC	-6.44	
COc1ccc([N+](=O)[O-])cc1-c1nc2ccccc2nc1-c1ccccc1	2.73	
O=C(CSc1nnc(Nc2ccccc2F)s1)NC1CCCC1	19.2	
Cc1ccc(NC(=O)COC(=O)CN2CCCCCC2=O)c(C)c1	-1.3	
CC(=O)Nc1ccc(S(=O)(=O)NC(C)C(=O)OCCOc2ccc(F)cc2)cc1 (configuration not stated)	-2.89	
O=C1C=C(c2ccnc3cc(Cl)ccc23)C[C@@H](c2ccc3c(c2)OCO3)C1	-5.37	
CCOC(=O)c1ccc(NC(=O)Cc2cccs2)cc1		4470 nM (active)
COc1ccc(C(=O)OC(C)C(=O)NC2CCCC2)cc1S(=O)(=O)N1CCOCC1 (configuration not stated)	-1.33	
COc1ccc(C)cc1N(C(=O)Cn1nnc(-c2ccc(C)o2)n1)C(C(=O)NC1CCCC1)c1ccncc1 (configuration not stated)	-0.715	
O=c1oc(-c2ccco2)nc2sc3c(c12)CCCCC3		3550 nM (active)
O=C(CCCCO)c1ccc(O)c(Cl)c1	-2.36	
CCC(C)NC(=O)c1ccc(NC(=O)CC2SC(N3CCCCC3)=NC2=O)cc1 (configuration not stated)	-8.9	
O=C(Nc1ccncc1)c1cc2ccccc2o1	28.1	
